PubChem BioAssay (NCI)
This is part of a sample that, as a whole, favours compounds with a hit. Of some 83,000 tested, about 20% had one in any assay.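 Values shown are percent growth following 48 h exposure of cells in 96-well plates to a single concentration of compound; below 10 was considered active.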 Calls of active or inactive are those of the source.

Tests used:
Assay in all cases: NCI-60 one-dose screen, 48 h (100 = growth as untreated, 0 = no growth, -100 = all killed)
Conditions in all cases: 10 µM unless noted
HCT-15 colon = tested on: HCT-15 colon
HT29 colon = tested on: HT29 colon
SNB-75 CNS = tested on: SNB-75 CNS
SNB-19 CNS = tested on: SNB-19 CNS
U251 CNS = tested on: U251 CNS
PC-3 prostate = tested on: PC-3 prostate
SK-MEL-5 melanoma = tested on: SK-MEL-5 melanoma
UACC-62 melanoma = tested on: UACC-62 melanoma
SK-MEL-28 melanoma = tested on: SK-MEL-28 melanoma

Measured: growth

Cc1ccc(-c2nc([P+](c3ccccc3)(c3ccccc3)c3ccccc3)c(N3CCOCC3)o2)cc1
inactive: HCT-15 colon 54.1% | SNB-19 CNS 11.5% | U251 CNS 12.4% | SK-MEL-28 melanoma 29.9%
active: HT29 colon -0.839% | SNB-75 CNS 0.0247% | PC-3 prostate -18.8% | SK-MEL-5 melanoma -95.5% | UACC-62 melanoma -29.4%

CN1CCN(c2nc(-c3csc(-c4cccs4)n3)cc3ccccc23)CC1
active: HCT-15 colon 7.33% | HT29 colon -27.3%
inactive: SNB-75 CNS 54.5% | SNB-19 CNS 66.1% | U251 CNS 28.8% | PC-3 prostate 39.8% | SK-MEL-5 melanoma 43.7% | UACC-62 melanoma 33.6% | SK-MEL-28 melanoma 68.9%

Cc1ccccc1-c1nc(C(Cl)Cl)nc2cc(-c3ccccc3)nn12
inactive: HCT-15 colon 36.1% | HT29 colon 13.7% | SNB-19 CNS 69.8% | U251 CNS 47.2% | PC-3 prostate 62% | SK-MEL-5 melanoma 86.4% | UACC-62 melanoma 74.4% | SK-MEL-28 melanoma 97.3%
active: SNB-75 CNS 8.7%

OCC1OC(n2cnc3c(Cl)ncnc32)CC1O (configuration not stated)
inactive: HCT-15 colon 95.6% | HT29 colon 107% | SNB-75 CNS 102% | SNB-19 CNS 96.1% | U251 CNS 99.2% | PC-3 prostate 88.9% | SK-MEL-5 melanoma 106% | UACC-62 melanoma 101% | SK-MEL-28 melanoma 110%

CN(C)c1ccc(-c2ccc(-c3ccc(C(=N)N)c(F)c3)s2)cc1
active: HCT-15 colon -80.8% | HT29 colon -61.2% | SNB-19 CNS -71% | U251 CNS -96.2% | PC-3 prostate -90.4% | SK-MEL-5 melanoma -64.9% | UACC-62 melanoma -93.3%
inactive: SNB-75 CNS 98.9% | SK-MEL-28 melanoma 74.5%

C=C(C)[C@@H]1CC[C@]2(C)[C@H](CC=C3[C@@H]4CC(C)(C)CC[C@]4(C(=O)OC)CC[C@]32C)[C@@]1(C)CC/C(N)=N/O
inactive: HCT-15 colon 18.5% | HT29 colon 24.3% | SNB-75 CNS 101% | SNB-19 CNS 67.9% | PC-3 prostate 26.6% | UACC-62 melanoma 58.6% | SK-MEL-28 melanoma 60.9%
active: U251 CNS -81.8% | SK-MEL-5 melanoma -19.9%

Cc1nn(-c2ccc(Cl)cc2)c(=O)n1CCn1cnc2ccccc21
inactive: HCT-15 colon 104% | HT29 colon 102% | SNB-75 CNS 106% | SNB-19 CNS 113% | U251 CNS 101% | PC-3 prostate 104% | SK-MEL-5 melanoma 113% | UACC-62 melanoma 101% | SK-MEL-28 melanoma 114%

Nc1ccccc1NC(=O)c1ccc(CN2CCC/C(=C\c3ccccn3)C2=O)cc1
active: SK-MEL-5 melanoma -15.6% | UACC-62 melanoma -23.6%
inactive: HCT-15 colon 16.5% | HT29 colon 13.8% | SNB-75 CNS 15.5% | SNB-19 CNS 38.1% | U251 CNS 23.9% | PC-3 prostate 44% | SK-MEL-28 melanoma 16.3%

CN1CCN(c2ccc3nc(-c4[nH]ncc4Nc4ncnc5[nH]ccc45)[nH]c3c2)CC1
active: HCT-15 colon 4.21% | HT29 colon 7.01% | SNB-75 CNS -52.7% | SNB-19 CNS 2.27% | U251 CNS 7.05% | SK-MEL-5 melanoma -13% | UACC-62 melanoma 1.28% | SK-MEL-28 melanoma -11.3%
inactive: PC-3 prostate 11.7%

O=C1C=Cc2ncccc2C1=O
inactive: HCT-15 colon 80.3% | HT29 colon 108% | SNB-75 CNS 119% | SNB-19 CNS 85.2% | U251 CNS 42.2% | PC-3 prostate 88.5% | SK-MEL-5 melanoma 92.9% | UACC-62 melanoma 90.7% | SK-MEL-28 melanoma 121%

CCCCn1c(-c2ccc(O)cc2)cn2c3c(=O)[nH]c(=O)n(C)c3nc12
inactive: HCT-15 colon 54.2% | HT29 colon 77.6% | SNB-75 CNS 53.2% | SNB-19 CNS 82.5% | U251 CNS 66.7% | PC-3 prostate 68.9% | SK-MEL-5 melanoma 51.9% | UACC-62 melanoma 51.2% | SK-MEL-28 melanoma 74.7%

C=C(C)[C@@H]1CC[C@]2(C)[C@H](CC=C3[C@@H]4CC(C)(C)CC[C@]4(C=O)CC[C@]32C)[C@@]1(C)CCCN
active: HT29 colon 7.12%
inactive: HCT-15 colon 42.1% | SNB-75 CNS 87.8% | SNB-19 CNS 89.1% | U251 CNS 69.6% | PC-3 prostate 47.5% | SK-MEL-5 melanoma 83% | UACC-62 melanoma 87.8% | SK-MEL-28 melanoma 89.4%

COc1ccc(CCN2C(=O)C(C)(C)SC2=S)cc1OC
inactive: HCT-15 colon 101% | HT29 colon 105% | SNB-75 CNS 76.8% | SNB-19 CNS 96.4% | U251 CNS 100% | PC-3 prostate 98.4% | SK-MEL-5 melanoma 99.5% | UACC-62 melanoma 92.7% | SK-MEL-28 melanoma 102%

CN(C)c1ccc(N)c2ccccc12
active: HCT-15 colon -82.9% | SK-MEL-5 melanoma -99.4% | UACC-62 melanoma -6.64%
inactive: HT29 colon 70.5% | SNB-75 CNS 101% | SNB-19 CNS 66.7% | U251 CNS 64.3% | PC-3 prostate 32.1% | SK-MEL-28 melanoma 56.6%

Nc1c2c(nc3ccc(Br)cc13)CC(c1ccccc1)CC2=O (configuration not stated)
inactive: HCT-15 colon 21.9% | HT29 colon 15.7% | SNB-19 CNS 37% | U251 CNS 41.8% | PC-3 prostate 40.4% | SK-MEL-5 melanoma 20.1% | UACC-62 melanoma 38.1% | SK-MEL-28 melanoma 55.5%
active: SNB-75 CNS -1.66%

CC(=O)c1c(C)[nH]c(-c2nc3ccc(N4CCN(C)CC4)cc3[nH]2)c1-c1ccc(N(C)C)cc1
inactive: SNB-19 CNS 42.4% | U251 CNS 51% | PC-3 prostate 42% | UACC-62 melanoma 21.1% | SK-MEL-28 melanoma 45.8%
active: HCT-15 colon 4.03% | HT29 colon 9.08% | SNB-75 CNS -9.22% | SK-MEL-5 melanoma 2.25%

NC1(N)C=CC2=C(C=C1)C1(N)C3=C(C=CC(N)(N)C=C3)N2C2(N)C3=C(C=CC(N)(N)C=C3)N1C1=C2C=CC(N)(N)C=C1
inactive: HCT-15 colon 94.7% | HT29 colon 94.4% | SNB-75 CNS 93.9% | SNB-19 CNS 101% | U251 CNS 83.3% | PC-3 prostate 72.2% | SK-MEL-5 melanoma 75% | UACC-62 melanoma 81.5% | SK-MEL-28 melanoma 99.1%

COc1ccc2nc(-c3cc(-c4cc(OC)c(OC)c(OC)c4)n[nH]3)[nH]c2c1
inactive: HCT-15 colon 15.1% | HT29 colon 42.7% | SNB-19 CNS 50.1% | U251 CNS 39.3%
active: SNB-75 CNS -2.76% | PC-3 prostate -22.8% | SK-MEL-5 melanoma -92.9% | UACC-62 melanoma -53.6% | SK-MEL-28 melanoma -17.6%

C=COCCCCCCCCCCCCCCCCCC
inactive: HCT-15 colon 114% | HT29 colon 102% | SNB-75 CNS 122% | SNB-19 CNS 96.9% | U251 CNS 106% | PC-3 prostate 84.5% | SK-MEL-5 melanoma 112% | UACC-62 melanoma 88.6% | SK-MEL-28 melanoma 104%

CC1(C)C(=O)/C(=C\c2ccccn2)C[C@]2(C)[C@H]3CC[C@@H]4[C@@H](C(=O)/C=C/c5ccccn5)CC[C@@]4(C)[C@]3(C)CC[C@@H]12
active: HCT-15 colon -31% | HT29 colon -13.6% | SNB-75 CNS -3.97% | SNB-19 CNS 4.66% | U251 CNS -80.5% | PC-3 prostate 9.61% | SK-MEL-5 melanoma -82.5% | UACC-62 melanoma -54.2% | SK-MEL-28 melanoma -32.1%

O=C(N/N=C\c1c(O)ccc2ccccc12)C1CC1
inactive: HCT-15 colon 28.4% | HT29 colon 69.6% | SNB-75 CNS 53.8% | SNB-19 CNS 54.9% | U251 CNS 35.6% | PC-3 prostate 45.8% | SK-MEL-5 melanoma 53.1% | UACC-62 melanoma 25.2% | SK-MEL-28 melanoma 69.7%

COC(=O)[C@]12CC[C@@H](C(/C=C/c3cccnc3)=N/O)[C@@H]1[C@H]1CC[C@@H]3[C@@]4(C)CC(=C/c5cccnc5)/C(=N/O)C(C)(C)[C@@H]4CC[C@@]3(C)[C@]1(C)CC2
active: SK-MEL-5 melanoma -21.5%
inactive: HCT-15 colon 23.4% | HT29 colon 32.8% | SNB-75 CNS 22.8% | SNB-19 CNS 71.9% | U251 CNS 52.9% | PC-3 prostate 20.8% | UACC-62 melanoma 15.7% | SK-MEL-28 melanoma 50.8%

CC(=O)NC1=C(C#N)C(c2ccccc2Cl)c2c(ccc3ccccc23)O1 (configuration not stated)
inactive: HCT-15 colon 32% | HT29 colon 51.6% | SNB-75 CNS 30.1% | SNB-19 CNS 58.1% | U251 CNS 69.3% | PC-3 prostate 60.6% | SK-MEL-5 melanoma 56.7% | UACC-62 melanoma 36.6% | SK-MEL-28 melanoma 66.4%

O=C1c2cccc3cccc(c23)C(=O)N1CC#Cc1ccc2c3c(cccc13)C(=O)N(CCN1CCNCC1)C2=O
inactive: HCT-15 colon 61.7% | HT29 colon 23.5% | SNB-75 CNS 99.6% | SNB-19 CNS 86.2% | U251 CNS 56.4% | PC-3 prostate 85.5% | SK-MEL-5 melanoma 103% | UACC-62 melanoma 105% | SK-MEL-28 melanoma 13.5%

N#CC1=C(N)Oc2ccc3ccccc3c2C1c1ccccc1Cl (configuration not stated)
inactive: HCT-15 colon 24% | HT29 colon 22.2% | SNB-19 CNS 33.9% | U251 CNS 37.2% | PC-3 prostate 46.1% | SK-MEL-5 melanoma 42.7% | UACC-62 melanoma 24.2% | SK-MEL-28 melanoma 61.1%
active: SNB-75 CNS -2.04%

O=c1c2sc3ncc(Br)cc3c2ncn1-c1cccc(Cl)c1
inactive: HCT-15 colon 88.5% | HT29 colon 71.5% | SNB-75 CNS 16.4% | SNB-19 CNS 89.5% | U251 CNS 33.4% | PC-3 prostate 81.9% | SK-MEL-5 melanoma 76.2% | UACC-62 melanoma 80.3% | SK-MEL-28 melanoma 78%

COC(=O)[C@]12CC[C@@H](C(C)=O)[C@@H]1[C@H]1CC[C@@H]3[C@@]4(C)C/C(=C/c5cccnc5)C(=O)C(C)(C)[C@@H]4CC[C@@]3(C)[C@]1(C)CC2
inactive: HCT-15 colon 23.2% | HT29 colon 16.5% | SNB-75 CNS 110% | SNB-19 CNS 67.7% | U251 CNS 56.6% | PC-3 prostate 24.4% | SK-MEL-5 melanoma 39.8% | UACC-62 melanoma 34.5% | SK-MEL-28 melanoma 31.5%

COc1ccc(-c2nc3ccccn3c2-c2nc3ccc(Cl)cc3[nH]2)cc1
inactive: HCT-15 colon 89.1% | HT29 colon 83.7% | SNB-75 CNS 67.5% | SNB-19 CNS 96.2% | U251 CNS 92.9% | PC-3 prostate 57.5% | SK-MEL-5 melanoma 83% | UACC-62 melanoma 86.3% | SK-MEL-28 melanoma 101%
